Assay outcomes deposited in PubChem by NMMLSC.
Avidin bead fluor: green autofluorescence of compounds with avidin beads – biophysical, 488/530 nm, flow cytometry, artefact control, profiling panel | 220,000 tested, 0.38% active | AID 1775, 2009 | compound fluorescence 488/530 nm; active compounds read high | fluorescence (KMESF) at 10 µM; in the data active means fluorescence above about 47
RGS8-Gao: RGS8-Galphao binding modulators, primary screen, biochemical, multiplexed bead flow cytometry; actives lie on both sides; response (percent of control binding), % at 10 µM; 220,000 tested, 0.34% active; in the data active means response below about 60% or above about 140%; inactive means in between;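 further: Galphao activated as the GDP aluminium fluoride complex binding bead-coupled RGS8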
Target sequence (P09471 whole entry, looked up): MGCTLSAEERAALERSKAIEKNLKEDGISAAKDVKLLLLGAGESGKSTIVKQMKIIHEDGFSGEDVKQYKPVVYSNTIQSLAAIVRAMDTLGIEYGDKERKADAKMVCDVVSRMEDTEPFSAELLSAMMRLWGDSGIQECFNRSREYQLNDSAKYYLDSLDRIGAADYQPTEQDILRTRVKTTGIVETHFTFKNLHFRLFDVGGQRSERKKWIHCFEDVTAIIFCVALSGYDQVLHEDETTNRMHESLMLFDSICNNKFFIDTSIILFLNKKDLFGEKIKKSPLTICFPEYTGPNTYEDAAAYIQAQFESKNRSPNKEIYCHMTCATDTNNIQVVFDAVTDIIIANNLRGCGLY
GSH bead fluor: compound fluorescence on glutathione beads, profiling panel, artefact control, biophysical, 488/530 nm, flow cytometry. GSH beads flow cytometry, compound fluorescence 488/530 nm; active compounds read high. fluorescence (KMESF) at 10 µM. 190,000 tested, 0.25% active. AID 1776, 2009; in the data active means fluorescence above about 89;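 further: glutathione beads carrying GST-tagged Bcl family fusion proteins plus one bare bead set; values are compound well signal with DMSO vehicle wells as background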
RGS7-Gao: RGS7-Galphao binding modulators, primary screen, biochemical, multiplexed bead flow cytometry | binding response (% of control), % at 10 µM | actives lie on both sides | 220,000 tested, 0.35% active | Guanine nucleotide-binding protein G(o) subunit alpha (Homo sapiens), P09471; in the data active means binding response below about 49% or above about 150%; inconclusive means no clear call, values can overlap the other calls; inactive means in between;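 further: fluorescent Galphao held in activated GDP-AlF4 state binding bead-coupled RGS7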
RGS16-Gao: modulators of RGS16 binding to Galphao, primary screen, biochemical, human proteins, multiplexed bead flow cytometry; bead-based flow cytometry RGS16-Galphao binding, fluorescence; actives lie on both sides; binding response (% of control), % at 10 µM; 220,000 tested, 0.38% active;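 further: Galphao activated by GDP with aluminum fluoride before binding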
RGS4-Gao reg: modulators of RGS4 binding to Galphao, primary screen, biochemical, multiplexed bead flow cytometry | Guanine nucleotide-binding protein G(o) subunit alpha (Homo sapiens), P09471 | actives lie on both sides | binding response (% of control), % at 10 µM | 220,000 tested, 0.33% active | AID 1415, 2008; in the data active means binding response below about 49% or above about 150%; inactive means in between;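 further: fluorescent Galphao activated with aluminum fluoride binding bead-coupled RGS4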
RGS-Gao: modulators of RGS–Galpha-o binding, primary screen, biochemical, multiplexed beads, flow cytometry, RGS4/7/8/16/19; shares compounds with RGS16-Gao; RGS4–Galpha-o binding response, % at 10 µM; 1,600 tested, 99% active; AID 1504, 2009; multiplexed bead flow cytometry;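 further: fluorescently labeled Galpha-o bound to GDP with aluminium fluoride binding biotinylated RGS beads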
Target sequence (P09471 whole entry, looked up): as above
Target sequence (P49798 whole entry, looked up): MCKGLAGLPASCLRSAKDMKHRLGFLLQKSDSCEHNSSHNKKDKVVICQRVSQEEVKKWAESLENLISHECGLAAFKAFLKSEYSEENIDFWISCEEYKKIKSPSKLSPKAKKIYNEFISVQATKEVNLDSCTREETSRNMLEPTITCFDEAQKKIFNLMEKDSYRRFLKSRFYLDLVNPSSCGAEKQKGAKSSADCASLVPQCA
Avidin counter: disruption of biotin probe capture by avidin, counter-screen for RGS protein interaction modulators, biochemical, flow cytometry, bead-based; 1,700 tested, under 10 active; streptavidin beads, fluorescein-biotin binding; inhibition, % at 10 µM; shares compounds with RGS16-Gao;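 active means inhibition above 50%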;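 further: median green fluorescence of gated singlet beads compared with DMSO control wells; 0% = DMSO wells and 100% = complete loss of bead fluorescence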
RGS8-Gao single: RGS8-Galphao binding modulators, confirmation, biochemical, multiplexed bead flow cytometry, single concentration; shares compounds with RGS16-Gao; bead-based flow cytometry RGS8-Galphao binding, fluorescence; actives lie on both sides; binding response (% of control), % at 10 µM; 1,700 tested, 3% active; in the data active means binding response below about 72% or above about 130%; inactive means in between;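 further: Galphao activated as GDP AlF4 complex before binding bead RGS8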
RGS7-Gao confirm: RGS7-Galphao binding modulators, confirmation, biochemical, multiplexed bead flow cytometry, single concentration; shares compounds with RGS16-Gao; AID 1837, 2009; response (percent of control binding), % at 10 µM; bead-based flow cytometry RGS7-Galphao binding; actives lie on both sides; 1,700 tested, 7.8% active; in the data active means response below about 75% or above about 130%; inactive means in between;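 further: fluorescent Galphao activated with GDP and aluminum fluoride binding bead-coupled RGS7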
RGS16-Gao conf: modulators of RGS16-Galphao protein binding, confirmation, biochemical, single concentration, multiplexed bead flow cytometry; shares compounds with RGS16-Gao; bead-based flow cytometry; actives lie on both sides; response (% of control binding), % at 10 µM; 1,700 tested, 4% active; AID 1838, 2009; in the data active means response below about 74% or above about 130%; inactive means in between;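 further: Galphao activated as the GDP aluminium fluoride complex binding bead-coupled RGS16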
RGS4-Gao confirm: modulators of RGS4-Galphao protein binding, confirmation, biochemical, single concentration, multiplexed bead flow cytometry; shares compounds with RGS16-Gao; actives lie on both sides; binding response (% of control), % at 10 µM; 1,700 tested, 4% active; AID 1840, 2009; in the data active means binding response below about 74% or above about 130%; inactive means in between
RGS19-Gao single: regulators of RGS19-Galphao binding, confirmation, biochemical, single point, multiplexed bead flow cytometry. 1,700 tested, 5% active. shares compounds with RGS16-Gao. bead-based flow cytometry RGS19-Galphao binding; actives lie on both sides. response (percent of control binding), % at 10 µM; in the data active means response below about 50% or above about 160%; inactive means in between;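 further: 100% = no compound control and 0% = blank background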
Active calls of the source: *; [ ] = another dose, or the depositor's remark. Sampled rows, rich in hits. Any-hit rate of the full collection: about 1.2%. Unless noted, how the calls were made is not given here.

How did OC(c1ccccc1)(c1ccccc1)C1CCN(C(=S)NCCc2ccccc2)CC1 do in these assays?
Avidin bead fluor: 6; RGS8-Gao: 103; GSH bead fluor: 19; RGS7-Gao: 107; RGS16-Gao: 102; RGS4-Gao reg: 101

Results for CCCc1cc(=O)oc2c3c(c4c(c12)OC(C)(C)C=C4)OC(C)C(C)C3O (stereo not given) ?
Avidin bead fluor: 0; RGS8-Gao: 10*; RGS7-Gao: inconclusive; RGS16-Gao: -5.8*; RGS4-Gao reg: -6.7*; Avidin counter: -2; RGS8-Gao single: 107; RGS7-Gao confirm: 111; RGS16-Gao conf: 108; RGS4-Gao confirm: 110; RGS19-Gao single: 112

Results for O=C(O)CSc1nc2ccccc2o1 ?
Avidin bead fluor: 15; RGS8-Gao: 105; GSH bead fluor: 14; RGS7-Gao: 98; RGS16-Gao: 101; RGS4-Gao reg: 107

What do the screens show for `NS(=O)(=O)c1cccnc1Nc1c(Cl)cccc1Cl`?
Avidin bead fluor: 108*; RGS8-Gao: 128; GSH bead fluor: 202*; RGS7-Gao: 179*[activator]; RGS16-Gao: 213*[activator]; RGS4-Gao reg: 208*[activator]; Avidin counter: 0; RGS8-Gao single: 104; RGS7-Gao confirm: 108; RGS16-Gao conf: 106; RGS4-Gao confirm: 106; RGS19-Gao single: 103

How did O=C(COc1ccc2ccccc2c1)NCCNC(=O)COc1ccc2ccccc2c1 do in these assays?
Avidin bead fluor: 7; RGS8-Gao: 95; GSH bead fluor: 37; RGS7-Gao: 99; RGS16-Gao: 89; RGS4-Gao reg: 89

What do the screens show for `COc1ccc(-n2nc(C(=O)NCC(=O)N3CCN(c4ccccn4)CC3)c3ccccc3c2=O)cc1Cl`?
Avidin bead fluor: 7; RGS8-Gao: 104; GSH bead fluor: 12; RGS7-Gao: 102; RGS16-Gao: 100; RGS4-Gao reg: 100

Results for O=C(Cn1c2ccccc2c(=O)c2ccccc21)N/N=C/c1cc([N+](=O)[O-])ccc1N1CCCCCC1 ?
GSH bead fluor: 12; Avidin counter: 2; RGS8-Gao single: 105; RGS7-Gao confirm: 135*[activator]; RGS16-Gao conf: 140*[activator]; RGS4-Gao confirm: 129*[activator]; RGS19-Gao single: 384*[activator]

What do the screens show for `O=C(COC(=O)Cc1cccc(C(F)(F)F)c1)NC1CC1`?
Avidin bead fluor: 0; RGS8-Gao: 12*; GSH bead fluor: 14; RGS7-Gao: 12*; RGS16-Gao: 6.5*; RGS4-Gao reg: 16*; Avidin counter: 0; RGS8-Gao single: 105; RGS7-Gao confirm: 104; RGS16-Gao conf: 106; RGS4-Gao confirm: 105; RGS19-Gao single: 116

Results for NCC(c1ccccc1)(c1ccccc1)c1ccccc1 ?
Avidin bead fluor: 9; RGS8-Gao: 79; GSH bead fluor: 4; RGS7-Gao: 97; RGS16-Gao: 24*; RGS4-Gao reg: 98; RGS-Gao: 98*; Avidin counter: 0; RGS8-Gao single: 102; RGS7-Gao confirm: 98; RGS16-Gao conf: 102; RGS4-Gao confirm: 98; RGS19-Gao single: 103

Results for COc1ccc(S(=O)(=O)Nc2nc3ccccc3s2)cc1 ?
Avidin bead fluor: 42; RGS8-Gao: 98; GSH bead fluor: 11; RGS7-Gao: 99; RGS16-Gao: 102; RGS4-Gao reg: 100

What do the screens show for `NS(=O)(=O)c1ccc(CNC(=O)/C=C/c2cccc([N+](=O)[O-])c2)cc1`?
Avidin bead fluor: 8; RGS8-Gao: 105; RGS7-Gao: inconclusive; RGS16-Gao: 107; RGS4-Gao reg: 107

What do the screens show for `NNc1nc2ccc(Cl)cc2s1`?
Avidin bead fluor: 15; RGS8-Gao: 102; GSH bead fluor: 17; RGS7-Gao: 100; RGS16-Gao: 99; RGS4-Gao reg: 102

What do the screens show for `Cc1ccc(C(c2sc3nc(C)nn3c2O)N2CCN(C(=O)c3ccco3)CC2)cc1` (stereo not given)?
Avidin bead fluor: 4; RGS8-Gao: 76; GSH bead fluor: 14; RGS7-Gao: 100; RGS16-Gao: 23*; RGS4-Gao reg: 97; RGS-Gao: 97*; Avidin counter: 0; RGS8-Gao single: 99; RGS7-Gao confirm: 96; RGS16-Gao conf: 99; RGS4-Gao confirm: 99; RGS19-Gao single: 90

What do the screens show for `Cc1ccc(C(C(=O)NC2CCCC2)N(Cc2cccnc2)C(=O)c2snc(C(N)=O)c2N)o1` (stereo not given)?
Avidin bead fluor: 28; RGS8-Gao: 94; GSH bead fluor: 13; RGS7-Gao: 103; RGS16-Gao: 88; RGS4-Gao reg: 104

How did Cc1nc2cc(C(=O)OCC(=O)Nc3cccc(Cl)c3)ccc2n1-c1ccccc1 do in these assays?
Avidin bead fluor: 11; RGS8-Gao: 100; GSH bead fluor: 11; RGS7-Gao: 100; RGS16-Gao: 99; RGS4-Gao reg: 100

Results for COc1ccc(C2Oc3ccccc3N2C(C)=O)cc1 (stereo not given) ?
Avidin bead fluor: 16; RGS8-Gao: 102; GSH bead fluor: 15; RGS7-Gao: 101; RGS16-Gao: 100; RGS4-Gao reg: 102
